Results published in PubChem BioAssay AID618 (Sanford-Burnham Center for Chemical Genomics, 2007).
The campaign covered roughly 87,000 compounds. About 540 (0.62%) were called active. No rule for the calls is given here. For the sample, actives were picked, then their nearest neighbours and some compounds at random. Measured potencies and affinities stand elsewhere.

Experiment: MT1-MMP gene expression reporter suppression – cell-based, luciferase reporter, luminescence (AID 618);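 also: actives suppress MT1-MMP promoter-driven transcription so potencies describe inhibitors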
Conditions: MT1-MMP promoter luciferase reporter cells

SMILES	outcome
O=C(CSc1nnc(COc2ccc(Cl)cc2)o1)N1CCN(c2ccccc2)CC1	inactive
COc1oc(-c2ccc(Cl)cc2)nc1C(F)(F)F	inactive
C=CS(=O)(=O)c1ccc(Oc2ccc(S(=O)(=O)C=C)cc2)cc1	active
Cc1ccc(C(=O)n2cnnc2N)cc1	inactive
CCOC(=O)N1CCN(C(=O)CN(c2cccc(C(F)(F)F)c2)S(C)(=O)=O)CC1	inactive
Cc1ccc(Nc2nc(N3CCOCC3)c3ccccc3n2)cc1	inactive
O=C(Nc1ccccc1C(=O)NCCCn1ccnc1)c1ccccc1	inactive
Cc1ccc(NC(=O)c2ccccc2)cc1	inactive
O=C(c1cc(-c2ccccc2)on1)N1CCCC1	inactive
CC(=O)c1ccc(N=Cc2c(O)n(-c3cc(Cl)ccc3N3CCOCC3)c(=O)c3ccccc23)cc1	inactive
Cc1cccc(NC(=O)c2cnc3ccccn3c2=O)c1	inactive
CCOC(CNC(=O)c1cccn2c(=O)c3cc(Cl)ccc3nc12)OCC	inactive
COCCn1c(C)cc(C2=NNC(=Nc3ccc(Cl)cc3Cl)SC2)c1C	inactive
CC(C)OCCCNc1ncnc2c1cnn2-c1ccccc1	active
CC1(C)CC(=O)N(c2ccccc2)C1(C)O (configuration not stated)	inactive
COC(=O)CSc1nc2ccc(C)cc2[nH]1	inactive
c1cnc(-c2nnc3n2CCCCC3)cn1	inactive
O=C(COc1cccc(C(F)(F)F)c1)NCCCN1CCCC1=O	inactive
O=C(Cn1nc(-c2ccc(Cl)cc2)c2ccccc2c1=O)NCC1CCCO1 (configuration not stated)	inactive
CCCNC(=O)c1ccc(-c2nc3ccccc3s2)s1	inactive
Cc1ccc(C(=O)/C=C/Nc2ccccc2C(N)=O)cc1	inactive
COc1ccc(S(=O)(=O)N[C@@H](Cc2ccccc2)C(=O)N2CC[C@@]3(O)CCCC[C@H]3C2)cc1	inactive
COc1cccc(Oc2nnnn2-c2ccccc2)c1	inactive
O=C(Nc1ccccc1)c1cc2ccccc2o1	inactive

SMILES	outcome
COc1ccc(OC)c(NS(=O)(=O)c2ccc(N3CCCC3=O)cc2)c1	active
Fc1ccc(-c2nc3n(n2)Cc2ccccc2-3)cc1	active
Cn1ccnc1SCc1cn2ccccc2n1	inactive
COc1ccccc1N1CCN(C(=O)CSc2nnc(NC(=O)c3ccco3)s2)CC1	inactive
CCN(CC)S(=O)(=O)c1cccc(-c2nc3n(n2)Cc2ccccc2-3)c1	inactive
COc1cccc2c1C(=O)c1c(O)c3c(c(O)c1C2=O)C[C@@](O)(C(C)=O)C[C@@H]3O[C@H]1C[C@H](N)[C@H](O)[C@H](C)O1	active
COC(=O)CNC(=O)[C@@]1(C)C=C[C@@H](Cc2ccccc2)N1C(=O)OC	active
COc1ccc(C2=Nn3c(nnc3-c3ccccc3OC)SC2)cc1OC	active
S=c1sc2c(N3CCOCC3)ncnc2n1-c1ccccc1	inactive
COC(=O)c1ccccc1NC(=O)Cn1c(=O)oc2ccc(Cl)cc21	inactive
CNS(=O)(=O)c1ccc(Oc2ccc(S(=O)(=O)NC)cc2)cc1	inactive
CCCCS(=O)(=O)Nc1ccc(C(=O)NCC2CCCO2)cc1 (configuration not stated)	inactive
CCC1CCCCN1C(=O)Cn1c(C(=O)OC)cc2ccsc21 (configuration not stated)	inactive
Cc1nc2c(ccc3nc(NC(=O)c4ccc5c(c4)OCCO5)sc32)s1	active
FC(F)Sc1ccc(N=C2NN=C(c3ccc4c(c3)OCCO4)CS2)cc1	inactive
COCCN(CC(=O)NCc1ccccc1)C(=O)CCC(=O)Nc1nccs1	inactive
Cc1cccc(N2CCN(C(=O)c3ccc(CS(=O)(=O)c4ccccc4C)o3)CC2C)c1 (configuration not stated)	active
O=C(O)CCC(=O)c1c[nH]c2ccccc12	inactive
CC1=NC(=O)C(N=Nc2cccc(O)c2)N1c1ccccc1 (configuration not stated)	inactive
CCOC(=O)Cc1csc(NC(=O)c2cc3c(s2)CCCC3)n1	inactive
COCc1nnc(NS(=O)(=O)c2c(C)cc(C)cc2C)s1	inactive
COc1cc2nc(C)sc2cc1SC	inactive
Clc1ccc(-n2ncc3c(N4CCCC4)ncnc32)cc1	inactive
Cc1csc2nc(CSc3nc4ccccc4o3)cn12	inactive

SMILES	outcome
Cc1nnc(NC(=O)CSc2nccn2-c2cccc(C)c2C)s1	active
c1ccc(-c2ccc(-c3cn4c(n3)CCC4)cc2)cc1	inactive
O=C(c1nc2nc(-c3ccccc3)cc(C(F)(F)F)n2n1)N1CCOCC1	inactive
COC(=O)c1ccccc1NC(=O)C1CC=CCC1C(=O)O (configuration not stated)	inactive
COc1ccc(OCCSc2ncn[nH]2)cc1	inactive
Cc1ccc2nc(-c3ccccc3)cn2c1	active
CCOC(=O)C1=NN(c2ccc(OC)cc2)C(c2ccccc2)CC1=O (configuration not stated)	inactive
CC(C)C(NS(=O)(=O)c1ccc(Br)s1)C(=O)O (configuration not stated)	inactive
CCSc1nnc(NC(=O)CSc2nccn2-c2cccc(C)c2C)s1	inactive
Cc1cc(C(=O)Nc2ccc3c(c2)OCCO3)co1	inactive
Cn1c(=O)c2c(nc(N3CCN(Cc4ccccc4)CC3)n2CCSc2ncccn2)n(C)c1=O	inactive
CC1=NC(=O)C(N=Nc2ccccc2)N1c1ccccc1 (configuration not stated)	inactive
c1ccc2oc(-c3ccc4nc[nH]c4c3)nc2c1	inactive
Cc1ccc(C(=O)Nc2sc3c(c2C#N)CCCCC3)cc1C	inactive
CCCCS(=O)(=O)/C=C/[C@H]1[C@H](S(=O)(=O)CCCC)[C@H]2C=C[C@@H]1C2	inactive
O=C(CN1CCN(c2ccccn2)CC1)N1c2ccccc2Sc2ccc(C(F)(F)F)cc21	inactive
CCCCS(=O)(=O)/C=C\C1C2C=CC(C2)C1S(=O)(=O)CCCC (configuration not stated)	inactive
COc1ccc(C(NC(N)=O)c2ccccc2)cc1 (configuration not stated)	inactive
CCCC1=Nc2cc(C(=O)NCCCOC(C)C)ccc2Sc2ccccc21	inactive
CCOc1ccc(C2Oc3nc(SC)nnc3-c3ccccc3N2C(C)=O)cc1OC (configuration not stated)	inactive
O=C(Nc1nnc(C(F)(F)F)s1)C1COc2ccccc2O1 (configuration not stated)	inactive
COC(=O)c1ccc(S(=O)(=O)c2ccccc2)c(N)c1	inactive
O=C1CN(C(=O)c2ccccc2)c2ccccc2N1	inactive
CCCCCCn1c(N2CCN(c3ccccc3)CC2)nc2c1c(=O)n(C)c(=O)n2C	inactive

SMILES	outcome
COc1ccc2c(CC(=O)OCC(=O)c3ccc(F)cc3)coc2c1	inactive
O=C(Cc1n[nH]c(=O)c2ccccc12)OCC(=O)c1ccc2c(c1)OCCO2	active
Cc1ccc(NC(=O)CN(C)C(=O)CSc2nc3ccccc3c(=O)n2Cc2ccco2)cc1	inactive
CCCCOc1ccc(CN2CCC(O)CC2)cc1	inactive
Cc1nc2ncnn2c(C)c1CCC(=O)Oc1ccccc1	inactive
COc1ccccc1N1CCN(C(=O)CN(c2cc(C)cc(C)c2)S(C)(=O)=O)CC1	inactive
COc1cccc(CNC(=O)c2cc3ccccn3n2)c1	inactive
Cc1[nH]nc2c1C(c1ccc(Cl)cc1)C(C#N)=C(N)O2 (configuration not stated)	inactive
O=C(Nc1ccc(-c2nc3ccccc3[nH]2)cc1)C1CCCO1 (configuration not stated)	active
CN=c1scc(C)n1/N=C/c1ccc2c(c1)OCO2	active
O=C1COc2ccc(C(=O)COC(=O)Cn3cnc4ccccc43)cc2N1	inactive
O=C(NC1CC1)c1cc2c(s1)-c1ccccc1OC2	inactive
COc1ccc2sc(NC(=O)c3ccco3)nc2c1	active
Cc1nnc(SCC(=O)c2cc(C)n(C3CC3)c2C)s1	inactive
CCOC(=O)CNC(=O)C(CC(C)C)NC(=O)C1CCCCC1 (configuration not stated)	inactive
CCn1ncc(Br)c1C(=O)Nc1ccc(Cl)cn1	inactive
C=CCn1c(C)cc(C(=O)CSc2n[nH]c(N)n2)c1C	inactive
Cc1ccc(NC(=O)c2ccc(S(=O)(=O)N3CCCC3)cc2)cc1	inactive
COc1ccc(NC(=O)CSc2nnc(-c3cccnc3)o2)cc1	inactive
C=CCNc1nc(N(c2ccccc2)c2ccccc2)nc(-n2ccnc2)n1	inactive
CNc1nnc(-c2ccncc2)s1	inactive
CCOC(=O)N1CCN(C(=O)c2ccc(N(Cc3ccc(C)cc3)S(C)(=O)=O)cc2)CC1	inactive
CCCCCn1c(=O)[nH]c2cc(C(=O)O)ccc2c1=O	inactive
c1ccc(-c2nnc(-c3cccc(-c4nnc(-c5ccccc5)o4)c3)o2)cc1	inactive

SMILES	outcome
CCOc1ccc(C(=O)NCCCn2ccnc2)cc1	inactive
O=C(CN1C(=O)c2ccccc2S1(=O)=O)Nc1cccnc1	inactive
Nc1nc2ccc(-c3nc4ccccc4o3)cc2s1	inactive
c1ccc(-n2nnnc2SCc2ccccn2)cc1	inactive
CN1CCN(C2=C(Cl)C(=O)C(c3cnc(N4CCCCC4)s3)=C(Cl)C2=O)CC1	inactive
O=C1CC(c2c[nH]c3ccccc23)C(=O)N1 (configuration not stated)	inactive
CCOc1ccc(-c2nnc(-c3cccs3)o2)cc1	inactive
CCOC(=O)N1CCN(C(=O)c2ccc(CS(=O)(=O)c3ccc(OC)cc3)o2)CC1	inactive
Cc1[nH]nc2c1C(C1CC=CCC1)C(C#N)=C(N)O2 (configuration not stated)	active
Cc1ccc(NC(=O)Cc2cn3ccsc3n2)nc1	inactive
O=C(NCCCN=C1NS(=O)(=O)c2ccccc21)c1ccco1	inactive
COc1ccccc1NC(=O)CSc1nnnn1-c1ccc(C)cc1	inactive
O=C(NCC1CCCCC1)C1CCN(C(=O)NC2CCCCC2)CC1	inactive
Cc1ccc2[nH]c(C(=O)O)c(-c3ccccc3)c2c1	inactive
Clc1ccc(NC2=NCCCCC2)cc1	inactive
Cc1c(C(=O)N2CCOCC2)sc2nc(-c3ccccc3)cn12	inactive
Cc1ccc(C(=O)c2nocc2C(=O)c2cccs2)cc1	inactive
Cc1csc(=O)n1CC(=O)OCc1cccc2ccccc12	inactive
CCn1c(SCC(=O)NCC(=O)Nc2ccc(F)cc2)nnc1-c1cccs1	inactive
CC1=CC(C)(C)N2C(=O)C3(C(C#N)=C(N)Oc4cc(C)oc(=O)c43)c3cc(C)cc1c32 (configuration not stated)	inactive
CCSc1nc(N)c(C#N)c(-c2ccco2)c1C#N	inactive
